PubChem BioAssay (NCATS)
Where “and” joins values, the source holds several entries; their conditions need not be identical. Identical values can stand only once. Inconclusive results are not listed. Calls of active or inactive are those of the source. Calls follow the shape of the dose curve; as a rule, active = well fitted cell-killing curve with a large enough effect; inconclusive = small, poorly fitted or top-dose-only effect; inactive = no such curve, though single readings can be large or run the other way.

Assay: qHTS of pediatric cancer cell lines to identify multiple opportunities for drug repurposing: Primary screen for Rh41 cells (AID 1347108); also: nearly all actives have a fitted effect of over 70% in size;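 as to activity change, negative = cytotoxic: luminescence drop marks cytotoxic hits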
Conditions: Rh41 rhabdomyosarcoma viability, CellTiter-Glo luminescence, 48 h; series mostly up to 46 µM; activity change, negative = cytotoxic: at the top concentration
Excerpt: Drug repurposing or repositioning has been offered as a strategy for drug development in oncology programs. This approach has special potential for childhood cancers and other rare or orphan diseases, where the expected return on new drug development has been a disincentive to pharmaceuticals. […] In this project we exploit the poly-pharmacology of drugs to discover new indications via phenotypic screening of a panel of 19 well-characterized cell lines derived from solid tumors seen in children and adolescents. The goal is to identify approved drugs with previously unrecognized anticancer properties that has the potential to reveal new mechanisms and biological processes involved in carcinogenesis or drug resistance. We employed a titration-based paradigm (quantitative high-throughput screening or qHTS), where all compounds were tested at multiple concentrations for their effect on cell viability. Concentration-response curves (CRCs) were derived directly from the primary screen, and both potency and efficacy values were used to identify compounds with robust bioactivity profiles. We screened the NIH Chemical Genomics Center (NCGC) Pharmaceutical Collection (NPC) and Mechanism Interrogation Plate (MIPE) small molecule collections of approved and investigational compounds against these cell lines; and measured metabolically active cells after 48 hours of compound treatment as a proxy for cell viability. […] Assay Submitter: Nathalia J. Martinez, National Center for Advancing Translational Sciences, National Institutes of Health, Rockville, MD, USA; email: natalia.martinez@nih.gov Shen, M et al. Quantitative high-throughput phenotypic screening of pediatric cancer cell lines identifies multiple opportunities for drug repurposing. Oncotarget 2017 Dec 19;9(4):4758-4772. PMID 29435139.
The cells were obtained from University of North Carolina (UNC), Pediatric Preclinical Testing Program (PPT), and Coriell Institute (CI). qHTS cell viability assay: Cells were assayed in growth media at a density of 500-1,000 cells/well. Five microliters of cells were dispensed into 1,536-well, white, solid-bottom, TC-treated plates (Greiner Bio One) using a multidrop dispenser and incubated at 37 degrees C, 5% CO2, under a humidified atmosphere for 5 hours. Twenty-three nanoliters of compounds and controls (neutral control DMSO or positive control bortezomib at final concentration of 2.3 µM) were subsequently transferred by Kalypsys pintool. For primary screens, the MIPE collection was tested at 11-point dilutions (final concentrations range from 0.78 nM to 46 µM) and the NPC collection at 8-point dilutions (final concentrations range from 0.59 nM to 46 µM). Compounds tested in follow-up screens were assayed at 11-point dilutions. Cells were incubated for 48 hours, followed by addition of 3 µL of CellTiter-Glo (Promega). After a 15 min incubation at room temperature, samples were analyzed for luminescence intensity using a ViewLux High-throughput CCD imager equipped with clear filters.
Potency is read from the fitted curve at half-maximal effect.

Compound | Potency | activity change, negative = cytotoxic
CC[C@H](Nc1ncnc2nc[nH]c12)c1nc2cccc(F)c2c(=O)n1-c1ccccc1 | 14.8 µM (active) | –
Cc1cc2c(C(C)C)c(O)c(O)c(C=O)c2c(O)c1-c1c(C)cc2c(C(C)C)c(O)c(O)c(C=O)c2c1O | 16.8 µM (active) and 18.7 µM (active) | –
Nc1nc2c(ncn2COCCO)c(=O)[nH]1 | inactive | –
CCC(C)(C)C(=O)O[C@H]1C[C@@H](C)C=C2C=C[C@H](C)[C@H](CC[C@@H]3C[C@@H](O)CC(=O)O3)[C@H]21 | – | -6.77% (inactive)
Nc1nccc(-c2ccc3noc(-c4ccc(Cl)cc4)c3c2)n1 | – | 17.7% (inactive)
Clc1ccc(Nc2nnc(Cc3ccncc3)c3ccccc23)cc1 | – | -1.89% (inactive)
O=C1CCC(N2C(=O)c3ccccc3C2=O)C(=O)N1 (stereo not given) | inactive | –
Cc1cccc(-c2[nH]c(C(C)(C)C)nc2-c2ccc3nccnc3c2)n1 | 2.96 µM (active) | –
Cc1c(CN2CCN(C(=O)C(C)C)CC2)sc2c(N3CCOCC3)nc(-c3cnc(N)nc3)nc12 | 0.235 µM (active) | –
CCOC(=O)C1=C[C@]2(CC)CCCN3CCc4c(n1c1ccccc41)[C@@H]32 | – | 3.11% (inactive)
OC(CN1CCC(Cc2ccc(F)cc2)CC1)c1ccc(Cl)cc1 (stereo not given) | inactive | –
Nc1ccc(S(=O)(=O)Nc2ccnn2-c2ccccc2)cc1 | inactive | –
CC(C)OC(=O)C1=CN(C(=O)c2ccc(F)c(F)c2)CC(C)(C)c2c1[nH]c1ccccc21 | – | 5.46% (inactive)
Fc1ccc(Cl)cc1-c1nc(Nc2ccncc2)c2nccnc2n1 | – | -2.75% (inactive)
COCCNCCCn1c(C(=O)CF)c(-c2ccc(C)cc2)c2c(N)ncnc21 | – | -4.58% (inactive)
OC(CCN1CCCCC1)(c1ccccc1)C1CC2C=CC1C2 (stereo not given) | inactive | –
Clc1cccc(Cl)c1NC1=NCCN1 | inactive | –
Cc1cnc(Nc2ccc(OCCN3CCCC3)cc2)nc1Nc1cccc(S(=O)(=O)NC(C)(C)C)c1 | – | 3.44% (inactive)
CCN(CC)CCCC(C)Nc1nc(C)cc(Nc2ccc3nc(C)cc(N)c3c2)n1 (stereo not given) | – | -6.37% (inactive)
CC1(C)SCCN(S(=O)(=O)c2ccc(OCC#CCO)cc2)[C@@H]1C(=O)NO | – | -4.04% (inactive)

Compound | Potency | activity change, negative = cytotoxic
CN1CCN(CCCN2c3ccccc3Sc3ccc(C(F)(F)F)cc32)CC1 | – | 24.9% (inactive)
NNCCc1ccccc1 | inactive | –
COc1ccc([C@@H]2CC(=O)c3c(O)cc(O[C@@H]4O[C@H](CO[C@@H]5O[C@@H](C)[C@H](O)[C@@H](O)[C@@H]5O)[C@@H](O)[C@H](O)[C@@H]4O)cc3O2)cc1O | inactive | –
CCCS(=O)(=O)Nc1ccc(F)c(C(=O)c2c[nH]c3ncc(Cl)cc23)c1F | – | 6.8% (inactive)
c1ccc(-c2nn3c(c2-c2ccnc4cc(OCCN5CCOCC5)ccc24)CCC3)nc1 | – | -12.2% (inactive)
CC(C)NCC(O)COc1ccc(COCCOC(C)C)cc1 (stereo not given) | inactive | –
CCC(C)n1ncn(-c2ccc(N3CCN(c4ccc(OC[C@H]5CO[C@](Cn6cncn6)(c6ccc(Cl)cc6Cl)O5)cc4)CC3)cc2)c1=O (stereo not given in full) | inactive | –
C[C@@H]1CN(Cc2ccc(F)cc2)[C@@H](C)CN1C(=O)c1cc2c(C(=O)C(=O)N(C)C)cn(C)c2cc1Cl | 14.8 µM (active) | –
COc1ccc(-c2ccc3c(N4CCOC[C@H]4C)nc(N4CCOC[C@H]4C)nc3n2)cc1CO | 0.0418 µM (active) | –
OCCC#Cc1nc(-c2ccc(F)cc2)c(-c2ccncc2)n1CCCc1ccccc1 | 18.7 µM (active) | –
CCCc1nc2c(C)cc(-c3nc4ccccc4n3C)cc2n1Cc1ccc(-c2ccccc2C(=O)O)cc1 | inactive | –
CCOC(=O)N1CCC(=C2c3ccc(Cl)cc3CCc3cccnc32)CC1 | 23.5 µM (active) and 23.7 µM (active) | –
C#Cc1cccc(Nc2ncnc3cc(OCCOC)c(OCCOC)cc23)c1 | 11.8 µM (active) | –
CNC(=O)c1ccc(N2C(=S)N(c3ccc(C#N)c(C(F)(F)F)c3)C(=O)C2(C)C)cc1F | – | 6.78% (inactive)
Cc1ccccc1C(OCCN(C)C)c1ccccc1 (stereo not given) | inactive | –
CCCCNc1cc(C(=O)O)cc(S(N)(=O)=O)c1Oc1ccccc1 | inactive | –
CC(c1cc2ccccc2s1)N(O)C(N)=O (stereo not given) | inactive | –
Oc1cccc(-c2nc(N3CCOCC3)c3oc4ncccc4c3n2)c1 | 0.382 µM (active) | –
Cc1[nH]c(=O)c(C#N)cc1-c1ccncc1 | inactive | –
N[C@@H]1CONC1=O | inactive | –
